# Vif-APOBEC3G blk: inhibitors of Vif-APOBEC3G interaction | HeLa A3G-eYFP + Vif (tagged APOBEC3G with the HIV-1 protein that degrades it), YFP fluorescence, overnight | Q9HC16 | hit rate 0.076% among 410,000 | Potency, µM (doses to about 46.1 µM), for the others: at the highest dose activity, negative = active, hits mostly inhibitors; note: potency is the fitted concentration of half-maximal effect; % is set by controls: 0 for no effect and ±100 for the full control effect; nearly all actives have a fitted effect of over 60% in size
#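 HeLa cells stably expressing Vif and C-terminally eYFP-tagged A3G, seeded overnight at 37 deg C, then exposed to compound by pintool overnight at 37 deg C. Rise in yellow fluorescence (Ex 488/Em 500-530, Acumen) marks blocked Vif-driven A3G degradation.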
# 12-LOX inh: ALOX12 (human) lipoxygenase inhibition; P18054; purified 12hLO, xylenol orange hydroperoxide absorbance; Potency, µM (highest dose often 108 µM), inactives show top-dose activity change, negative = inhibition, hits mostly inhibitors; hit rate 1.1% among 580,000; note: potency is the fitted concentration of half-maximal effect; % is set by controls: 0 for no effect and ±100 for the full control effect
#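 Purified human 12hLO at 150 nM in 25 mM Hepes, 0.01% Triton X-100, pH 7.0, preincubated 15 min at room temperature with compound. Reaction started with 40 uM arachidonic acid, 30 min at room temperature. Hydroperoxide measured by Fe-xylenol orange, 573/405 nm absorbance ratio.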
# PTAP TSG101 blk: blocks PTAP/TSG101 interaction to inhibit HIV-1 budding; Fluorescence polarization, FITC-PTAP peptide / Tsg101 binding; Potency, µM (doses to about 115 µM), for inactives: at the top dose activity change, negative = inhibition, most hits filed as inhibitors; 340,000 tested, under 10 active; AID 493005; active = well fitted inhibition curve with a large enough effect in the main read-out, with a control signal flat, not every such curve was filed as active; inconclusive = small, poorly fitted or top-dose-only effect, or effect the other way, or a change in a side signal; inactive = no such curve, though single readings can be large or run the other way; note: potency is the fitted concentration of half-maximal effect; % of control where 0% means no effect
# Target sequence (Q99816 whole entry, looked up): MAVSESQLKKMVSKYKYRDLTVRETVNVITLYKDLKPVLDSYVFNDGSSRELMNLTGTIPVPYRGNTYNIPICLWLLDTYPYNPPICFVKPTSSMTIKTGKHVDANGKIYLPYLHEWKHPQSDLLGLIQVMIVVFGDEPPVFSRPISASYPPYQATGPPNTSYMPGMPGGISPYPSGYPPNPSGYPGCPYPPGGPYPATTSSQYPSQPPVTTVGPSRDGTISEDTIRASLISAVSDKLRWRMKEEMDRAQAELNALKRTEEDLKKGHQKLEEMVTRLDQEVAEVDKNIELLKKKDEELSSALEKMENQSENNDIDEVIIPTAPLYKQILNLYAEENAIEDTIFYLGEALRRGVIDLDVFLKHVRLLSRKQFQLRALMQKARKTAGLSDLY
#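 FP read-out: FITC-PTAP peptide, 50 nM final, binding Tsg101 binding domain, 10 uM final; 20 min, r.t.; 10 mM HEPES pH 7.5, 0.15 M NaCl, 0.01% Tween 20, 3 mM EDTA, 0.1 mM TCEP.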
# pAkt inh: inhibitors of Akt phosphorylation; hit rate 0.32% among 360,000; Neuro2A IGF-stimulated pAkt S473 HTRF, 20 min; stronger effect = lower value; activity change, % for hits at 50 µM; in the data active = activity change below about -80%; inconclusive = mostly about -51% to -80%; note: % is set by controls: 0 for no effect and ±100 for the full control effect
#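 Neuro2A cells (4,500/well, DMEM with 0.5% FBS) were treated with compound at a single 50 µM final concentration, stimulated with 6 nM IGF for 20 min at 37 °C, and lysed. Phospho-Akt Ser473 was read by HTRF as 665/615 ratio ×10^4.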
# S-ASM inh: inhibitors of human secretory acid sphingomyelinase | AID 504937 | placental ASM, HMU-PC fluorogenic substrate, 60 min | Potency, µM (doses to about 57.5 µM), inactives show at the highest dose activity change, negative = inhibition, most hits filed as inhibitors | hit rate 0.006% among 340,000 | P17405; note: potency is the fitted concentration of half-maximal effect
#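 qHTS format. ASM enzyme prepared from human placenta hydrolyses the fluorogenic substrate HMU-PC0 (9 uM final) over 60 min at 37 °C after a 10 min compound preincubation.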
# Vif-APOBEC3F blk: Vif-A3F binding inhibition; HeLa A3F-eYFP + Vif (tagged APOBEC3F with the HIV-1 protein that degrades it), YFP fluorescence increase; Potency, µM (series often up to 46.1 µM), inactives show at the highest dose activity, negative = active; hit rate 0.2% among 390,000; AID 602313; note: potency is the fitted concentration of half-maximal effect; % of control where 0% means no effect; nearly all actives have a fitted effect of over 65% in size
#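 HeLa cells stably expressing A3F-eYFP plus Vif, plated and incubated overnight at 37 deg C, then exposed to compounds overnight at 37 deg C. Blocked degradation read as raised yellow fluorescence (Ex 488/Em 500-530).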
# * hit, by the source's call; i = inactive; ? = inconclusive; nt = not tested or not shown; ! = not confirmed by another sample; [ ] = dose if it differs, or a comment. An excerpt weighted towards active compounds, which were near 1.4% of everything screened. Unless noted, calls come from the whole dose curve; as a rule, active = well fitted curve in the direction sought with a large enough effect; inconclusive = small, poorly fitted or top-dose-only effect, or another doubt; inactive = no such curve, though single readings can be large; an effect the other way counts as inactive or inconclusive.
SMILES,Vif-APOBEC3G blk,12-LOX inh,PTAP TSG101 blk,pAkt inh,S-ASM inh,Vif-APOBEC3F blk
CC(C)CNC(=O)N1CCC2(CC1)Nc1ccccc1-n1cccc12,nt,12%,nt,nt,nt,nt
CCCOc1ccc(C(=O)NNC(=S)NC(C)=O)cc1,9%,-3%,-8%,i,-1%,0%
O=[N+]([O-])c1ccccc1S(=O)(=O)Nc1ccccc1-n1cccn1,nt,42%,nt,nt,nt,nt
COc1cc(/C=C(/C#N)c2ccc(C(F)(F)F)cn2)ccc1O,nt,8.9µM*,nt,nt,nt,nt
C[C@H](c1ccccc1)N1C[C@H](COCc2ccccc2)Oc2cc(N3CCC[C@H]3CO)ccc2S1(=O)=O,nt,50µM*,nt,i,nt,nt
Cc1nn(-c2ccc(F)cc2)c2nc(N)c(C#N)c(-c3ccc(O)c(O)c3)c12,-28%,?,1%,i,3%,-18%
CCN(CC)c1ccc(S(=O)(=O)Nc2cc(Cl)ccc2Cl)cc1NC(=S)NC(=O)C1CCCC1,-15%,?,-2%,i,-8%,-11%
Cc1ccc(NC(=O)NCCSc2ccc(C)cc2)cc1,4%,-3%,1%,i,-2%,-2%
C(#Cc1ccccc1)CN1CCCC1,nt,-13%,nt,nt,nt,nt
C=CCN(CC=C)Cc1cc(=O)oc2ccc3ccccc3c12,?,?,nt,i,nt,nt
NC(=O)CCC[C@H]1NC[C@@H]2C[C@H]1CN(Cc1ccccc1)C2,nt,13%,nt,nt,nt,nt
O=[N+]([O-])c1cccc(OCCCN2CCC(Cc3ccccc3)CC2)c1,-4%,0.5µM*,-2%,i,0%,-14%
Cc1cccc(C)c1OCc1n[nH]c(=S)o1,2%,45µM*,1%,i,2%,0%
O=C(O)C(O)c1ccccc1 (stereo not drawn),-2%,-15%,-2%,i,3%,-4%
COc1ccc(-c2nnc(SCC(=O)N(C)C3CCS(=O)(=O)C3)n2C(C)C)cc1 (stereo not drawn),0%,-4%,-3%,i,6%,-13%
CC1CCCCN1c1ccc(C(N)=O)cc1NC(=O)c1cccc(-n2cnnc2)c1 (stereo not drawn),nt,12%,nt,nt,nt,nt
COc1cc(OC)cc(C(=O)/C=C2\Sc3ccccc3N2C)c1,3%,-6%,1%,i,31%,3%
CCCCN(CCCC)Cc1cc(=O)oc2ccc3ccccc3c12,-2%,35µM*,nt,i,nt,nt
O=C(NCc1ccccc1)c1ccnc(-c2nnc3ccc(N4CCOCC4)nn23)c1,nt,25%[176 µM],nt,nt,nt,nt
Cc1ccc(Cc2c(-c3ccco3)nc3c(C)cc(Br)cn23)cc1,?,14µM*,nt,i,nt,nt
CCOc1ccc(-c2n[nH]c(=S)n2Cc2ccccc2)cc1,-2%,?,-1%,i,-15%,0%
CCOC(=O)c1cc(-c2ccco2)nc2c1c(C)nn2-c1ccccc1,-1%,35µM*!,-3%,i,30%,1%
Cc1ccccc1-n1cc[nH]c1=S,3%,?,-11%,i,0%,-1%
CCCCN1C(=O)C(O)=C(C(C)=O)C1c1ccc(OC)cc1OC (stereo not drawn),3%,8.9µM*,-2%,i,1%,-1%
CC(C)(C)c1nc2cc(NC(=O)c3cc[n+]([O-])cc3)ccc2o1,nt,2%,nt,nt,nt,nt
SMILES,Vif-APOBEC3G blk,12-LOX inh,PTAP TSG101 blk,pAkt inh,S-ASM inh,Vif-APOBEC3F blk
O=c1c2ccccc2c(C=NC2CCS(=O)(=O)C2)c(O)n1-c1ccccc1 (stereo not drawn),-5%,0%,-2%,i,0%,2%
CCN(Cc1ccco1)C(=O)c1cc2cc(Br)ccc2[nH]1,nt,18µM*,nt,nt,nt,nt
CCCCC1Cc2[nH]c(=S)[nH]c(=O)c2C(c2ccc(C(C)C)cc2)O1 (stereo not drawn),nt,40µM*,nt,i,nt,nt
OCC1(Cc2ccccc2)CCN(C2CCN(c3ccc(F)c(F)c3)CC2)CC1,1%,50µM*,-6%,i,4%,-16%
CCCCc1ccc(-n2nnnc2SCC(=O)Nc2cccc(OC)c2)cc1,nt,-5%,nt,nt,nt,nt
COc1ccc(C)cc1S(=O)(=O)Nc1cccc(-c2ccc(N3CCCCCC3)nn2)c1,5%,8%,-7%,i,-3%,4%
O=C(c1ccccc1)N1CCC(Oc2cccc(F)c2)C1 (stereo not drawn),nt,-1%,nt,nt,nt,nt
O=S(=O)(NCCc1cn2ccccc2n1)c1ccc(Cl)c(Cl)c1,nt,-6%,nt,nt,nt,nt
O=C1N(c2ccccc2)c2ccccc2C1(Cc1ccncc1)Cc1ccncc1,-2%,24µM*!,-11%,i,-5%,5%
Cc1ccc(NC(=O)CCC2CCCCC2)c(NC(=O)c2ccco2)c1,nt,3.5µM*,nt,nt,nt,nt
O[C@H]1CCCC[C@@H]1NC1CCN(c2nc3ccc(Cl)cc3s2)CC1,nt,-21%,nt,nt,nt,nt
O=C(NCc1ccccc1)N1CCC(n2cnc3cc(F)ccc32)CC1,-5%,1%,-6%,-112%*,0%,-8%
S=c1[nH]nc(CSCc2ccccc2Cl)n1C1CCCCC1,5%,45µM*,-1%,i,0%,3%
c1ccc2c(c1)nc(N1CCOCC1)c1nnnn12,0%,5%,-10%,i,1%,3.2µM*
Cn1c(=S)c2[nH]c(SCc3cccnc3)nc2n(C)c1=O,2%,3.2µM*,-1%,i,2%,1%
